Experimental findings from PubChem BioAssay AID504387 (National Center for Advancing Translational Sciences (NCATS), 2011) are described below.

The structures appear in SMILES notation. Activity calls are given as the source filed them. No rule for the calls is given here.

Sequence of Thyrotropin receptor (Homo sapiens) (P16473 whole entry, looked up): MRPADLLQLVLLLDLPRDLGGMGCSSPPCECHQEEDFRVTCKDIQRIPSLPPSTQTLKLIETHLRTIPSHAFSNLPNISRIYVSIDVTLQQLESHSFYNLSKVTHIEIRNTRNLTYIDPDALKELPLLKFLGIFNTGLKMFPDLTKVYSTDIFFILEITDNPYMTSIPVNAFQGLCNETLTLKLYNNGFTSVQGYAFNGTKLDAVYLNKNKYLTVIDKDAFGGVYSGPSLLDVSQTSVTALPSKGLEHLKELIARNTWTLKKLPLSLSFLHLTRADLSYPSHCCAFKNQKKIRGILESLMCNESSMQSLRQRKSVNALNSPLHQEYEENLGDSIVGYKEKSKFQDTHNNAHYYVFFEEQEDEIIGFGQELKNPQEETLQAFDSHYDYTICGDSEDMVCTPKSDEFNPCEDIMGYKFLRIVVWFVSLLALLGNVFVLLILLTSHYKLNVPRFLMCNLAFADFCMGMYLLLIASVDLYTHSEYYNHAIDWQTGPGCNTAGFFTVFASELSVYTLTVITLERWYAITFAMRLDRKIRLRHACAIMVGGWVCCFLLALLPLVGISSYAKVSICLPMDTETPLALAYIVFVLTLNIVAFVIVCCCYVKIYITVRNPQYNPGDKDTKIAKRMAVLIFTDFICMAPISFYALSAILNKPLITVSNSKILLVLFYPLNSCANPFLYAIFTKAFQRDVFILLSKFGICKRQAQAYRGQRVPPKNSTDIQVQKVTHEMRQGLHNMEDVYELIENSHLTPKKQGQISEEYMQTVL

For this assay, the target named is Thyrotropin receptor (Homo sapiens) (UniProt P16473). Briefly: Concentration-response assay for antagonists of the thyroid stimulating hormone receptor: ELISA activity detection. Conditions: HEK293-TSHR, TSH-induced cAMP, ELISA chemiluminescence. The source says:
TSH is an alpha/beta heterodimeric glycoprotein hormone secreted from the anterior pituitary gland which belongs to the glycoprotein hormone family. The actions of TSH are mediated by a seven-transmembrane receptor, which upon TSH binding couples preferentially to the G-alpha (s) protein (Gs), resulting in activation of adenylate cyclase and increase in cyclic adenosine 3', 5' monophosphate (cAMP). The TSH receptor (THSR) is mainly expressed in thyroid follicular cells and regulates their growth and function. This cell based assay was conducted on a TSHR transfected HEK 293 cell line, measuring cAMP stimulation using antibody-based Homogeneous Time Resolved Fluorescence (HTRF). Our goal is to identify small molecules that will inhibit (antagonize) the thyroid-stimulating hormone receptor (TSHR), a member of the 7 transmembrane-spanning receptor (7TMR) family of cell surface receptors. TSHR-mediated hyperthyroidism is important in thyroid pathology. The development of small molecule antagonists of TSHR may lead to therapeutic approaches for TSHR-mediated hyperthyroidism caused by constitutively activating mutations or stimulating auto-antibodies associated with Graves' disease. Graves' disease is the leading cause of hyperthyroidism and is caused by autoantibodies that stimulate TSHR (TsAbs) causing thyroid growth and unregulated overproduction of thyroid hormones and existing treatments have liabilities (agranulocytosis). In addition, TSHRs are known to be expressed in multiple extrathyroidal tissues including bone, brain, kidney, testis, fat and cells of the immune system but the role of the TSHR in these tissues is not clear. Therefore, TSHR antagonists/inverse agonists could be used as probes of extrathyroidal TSHR function. Finally, TSHR inverse agonists, which are a subclass of antagonists that inhibit agonist-independent (or basal or constitutive) TSHR signaling, could be used to inhibit TSH-independent signaling in patients with recurrent or metastatic thyroid cancer who are receiving thyroid hormone to suppress TSH. A confirmatory assay of TSHR antagonists was conducted on a HEK 293 cell line stably expressing the TSHR, using an orthogonal detection technology to measure cAMP stimulation: an ELISA based cAMP competition assay using cAMP-Screen Direct System (Applied Biosystems, Foster City, CA).
Transiently transfected HEK-EM 293 cells or cells stably expressing TSHRs were seeded into 96-well plates at a density of 7 x10^4 cells per well in DMEM containing 10% FBS. Cells were cultured for 24 h before incubation for 20 min in HBSS/10 mM HEPES (pH 7.4). To determine the effect of the compound on TSH induced TSHR activity, cells were incubated for 20 min with the compound in HBSS/HEPES without IBMX and subsequently for 40 min with bovine TSH (Sigma) and the compound in HBSS/HEPES supplemented with 1 mM IBMX at 37 C. The levels of cAMP in cells incubated in HBSS/HEPES without IBMX were subtracted in all experiments. After aspiration of the incubation medium, cells were lysed using lysis buffer of the cAMP-Screen Direct system (Applied Biosystems, Foster City, CA). The cAMP content of the cell lysate was determined using the method described in the manufacturer's protocol. The chemiluminescence signal was measured in a VICTOR3 V 1420 multilabel counter (PerkinElmer, Norwalk, CT). The potencies (EC50 and IC50) of the ligands were obtained from dose-response curves by data analysis with GraphPad Prism 4 for Windows.
A general note: ELISA stands for enzyme-linked immunosorbent assay.
Consider `COc1ccc(C2Nc3ccccc3C(=O)N2Cc2ccccn2)cc1COc1c(C)cccc1C` (stereo unspecified), for which the compound was called inactive.

For the compound `COc1ccc(C2Nc3cccc(O)c3C(=O)N2Cc2ccco2)cc1COc1c(C)cc(NC(C)=O)cc1C` (stereo unspecified), the result was inactive.

Consider `COc1ccc(C2Nc3ccccc3C(=O)N2Cc2ccccc2)cc1COc1c(C)cccc1C` (stereo unspecified), for which the compound was called inactive.

`COc1ccc(C2Nc3ccccc3C(=O)N2Cc2ccco2)cc1CSc1c(C)cccc1C` (stereo unspecified): the IC50 (usually the point on the concentration scale where inhibition reaches its midpoint) was 9.9 µM (active).

Take `COc1ccc(C2Nc3ccccc3C(=O)N2Cc2cccs2)cc1COc1c(C)cccc1C` (stereo unspecified): the IC50 is 1 µM (active).

Turning to `COc1ccc(C2Nc3ccccc3C(=O)N2Cc2ccco2)cc1COc1ccccc1C` (stereo unspecified), the outcome was inactive.

`CCc1cccc(CC)c1OCc1cc(C2Nc3ccccc3C(=O)N2Cc2ccco2)ccc1OC` (stereo unspecified): the IC50 was 22.3 µM (active).

On to `Cc1cccc(C)c1OCc1cccc(C2Nc3ccccc3C(=O)N2Cc2ccco2)c1` (stereo unspecified), for which the IC50 is 1.9 µM (active).

For `COc1ccc(C2Nc3ccccc3C(=O)N2Cc2cccnc2)cc1COc1c(C)cccc1C` (stereo unspecified), the IC50 is 3.5 µM (active).

Regarding `COc1ccc(C2Nc3ccccc3C(=O)N2Cc2ccco2)cc1COc1c(C)cc(NC(C)=O)cc1C` (stereo unspecified), the IC50 is 2.3 µM (active).

On to `COc1ccc(C2Nc3ccccc3C(=O)N2Cc2ccc(C)o2)cc1COc1c(C)cccc1C` (stereo unspecified), for which the IC50 was 2.3 µM (active).
